# Test results: the supplement of paper PMC10849652
# Targets with a hit are over-represented here; the source holds about 8,800 in all. About 0.5% of all pairs of compound and target were hits. Unmarked numbers belong to inactive results.
# What was measured:
# Assay in all cases: log2 fold change, soluble protein after heating vs DMSO (PISA); higher = thermal stabilisation; K562 lysate, 10 uM; active = over 0.2 and 3.5 SD of the protein, either way, in both replicates (recomputed)
# [1] = compound: CS(=O)(=O)CCNCc1ccc(-c2ccc3ncnc(Nc4ccc(OCc5cccc(F)c5)c(Cl)c4)c3c2)o1 [lapatinib]
# How it was run: (§1)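 Values give the log-two fold change in thermal stability against solvent controls, from duplicates. Crude K562 extract at 1 mg/mL protein, made by dounce homogenisation in PBS pH 7.4 with 1 mM MgCl2, was treated with 10 μM compound for 30 min. After 3 min heating across 48°C-58°C, aliquots were pooled, adjusted to 0.5% NP-40 at 4°C and centrifuged at 21,000xg for 90 min. The supernatant was measured by TMTpro 16plex LC-MS/MS with channel sums equalised.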
# [2] = compound: CS(=O)(=O)N1CCN(Cc2cc3nc(-c4cccc5[nH]ncc45)nc(N4CCOCC4)c3s2)CC1 [pictilisib]
# How it was run: as §1
# [3] = compound: C[C@@H](Oc1cc(-c2cnn(C3CCNCC3)c2)cnc1N)c1c(Cl)ccc(F)c1Cl [crizotinib]
# How it was run: as §1
# [4] = compound: C[C@H](C1=CC=C(C=C1)C(=O)NC2=C3C=CNC3=NC=C2)N
# How it was run: as §1
# [5] = compound: C[C@H](Nc1ncnc2nc[nH]c12)c1cc2cccc(Cl)c2c(=O)n1-c1ccccc1 [duvelisib]
# How it was run: as §1
# [6] = compound: Cc1cc(Nc2cc(CN3CCOCC3)c3nc(C)c(Cc4ccc(Cl)cc4F)n3n2)n[nH]1 [gandotinib]
# How it was run: as §1
# [7] = compound: Cc1cc(Nc2cc(N3CCN(C)CC3)nc(Sc3ccc(NC(=O)C4CC4)cc3)n2)n[nH]1 [tozasertib]
# How it was run: as §1
# [8] = compound: Cc1ccc(-n2nc(C(C)(C)C)cc2NC(=O)Nc2ccc(OCCN3CCOCC3)c3ccccc23)cc1 [doramapimod]
# How it was run: as §1
# [9] = compound: Cc1ccc(NC(=O)c2ccc(CN3CC[C@H](N(C)C)C3)c(C(F)(F)F)c2)cc1Nc1nccc(-c2cncnc2)n1 [bafetinib]
# How it was run: as §1
# [10] = compound: Cc1cccc(CC(=O)N2CCc3c2ccc(-c2cn(C)c4ncnc(N)c24)c3F)n1
# How it was run: as §1
# [11] = compound: Cc1cn(-c2cc(NC(=O)c3ccc(C)c(Nc4nccc(-c5cccnc5)n4)c3)cc(C(F)(F)F)c2)cn1 [nilotinib]
# How it was run: as §1
# [12] = compound: Cc1nc(Nc2n[nH]c3c2CN(C(=O)N[C@H](CN(C)C)c2ccccc2)C3(C)C)c2sccc2n1
# How it was run: as §1
# [13] = compound: Cc1nc(Nc2ncc(C(=O)Nc3c(C)cccc3Cl)s2)cc(N2CCN(CCO)CC2)n1 [dasatinib]
# How it was run: as §1
# [14] = compound: Cc1ncc(-c2ccnc(Nc3ccc(S(C)(=O)=O)cc3)n2)n1C(C)C
# How it was run: as §1
# [15] = compound: Cn1cc(-c2ccc3c(c2)CCN3C(=O)Cc2cccc(C(F)(F)F)c2)c2c(N)ncnc21
# How it was run: as §1
# [16] = compound: Cn1cc(CNCC2CCN(c3ncc(C(=O)NO)cn3)CC2)c2ccccc21 [quisinostat]
# How it was run: as §1
# [17] = compound: Cn1cncc1[C@@](N)(c1ccc(Cl)cc1)c1ccc2c(c1)c(-c1cccc(Cl)c1)cc(=O)n2C [tipifarnib]
# How it was run: as §1
# [18] = compound: NC(=O)Nc1cc(-c2cccc(F)c2)sc1C(=O)N[C@H]1CCCNC1
# How it was run: as §1
# [19] = compound: NC(=O)c1cnc(N[C@@H]2CCCC[C@@H]2N)nc1Nc1cccc(-n2nccn2)c1
# How it was run: as §1
# [20] = compound: NC1(c2ccc(-c3nc4ccn5c(=O)[nH]nc5c4cc3-c3ccccc3)cc2)CCC1
# How it was run: as §1
# UniProt Q5T4S7, sequence (Q5T4S7 whole entry, looked up): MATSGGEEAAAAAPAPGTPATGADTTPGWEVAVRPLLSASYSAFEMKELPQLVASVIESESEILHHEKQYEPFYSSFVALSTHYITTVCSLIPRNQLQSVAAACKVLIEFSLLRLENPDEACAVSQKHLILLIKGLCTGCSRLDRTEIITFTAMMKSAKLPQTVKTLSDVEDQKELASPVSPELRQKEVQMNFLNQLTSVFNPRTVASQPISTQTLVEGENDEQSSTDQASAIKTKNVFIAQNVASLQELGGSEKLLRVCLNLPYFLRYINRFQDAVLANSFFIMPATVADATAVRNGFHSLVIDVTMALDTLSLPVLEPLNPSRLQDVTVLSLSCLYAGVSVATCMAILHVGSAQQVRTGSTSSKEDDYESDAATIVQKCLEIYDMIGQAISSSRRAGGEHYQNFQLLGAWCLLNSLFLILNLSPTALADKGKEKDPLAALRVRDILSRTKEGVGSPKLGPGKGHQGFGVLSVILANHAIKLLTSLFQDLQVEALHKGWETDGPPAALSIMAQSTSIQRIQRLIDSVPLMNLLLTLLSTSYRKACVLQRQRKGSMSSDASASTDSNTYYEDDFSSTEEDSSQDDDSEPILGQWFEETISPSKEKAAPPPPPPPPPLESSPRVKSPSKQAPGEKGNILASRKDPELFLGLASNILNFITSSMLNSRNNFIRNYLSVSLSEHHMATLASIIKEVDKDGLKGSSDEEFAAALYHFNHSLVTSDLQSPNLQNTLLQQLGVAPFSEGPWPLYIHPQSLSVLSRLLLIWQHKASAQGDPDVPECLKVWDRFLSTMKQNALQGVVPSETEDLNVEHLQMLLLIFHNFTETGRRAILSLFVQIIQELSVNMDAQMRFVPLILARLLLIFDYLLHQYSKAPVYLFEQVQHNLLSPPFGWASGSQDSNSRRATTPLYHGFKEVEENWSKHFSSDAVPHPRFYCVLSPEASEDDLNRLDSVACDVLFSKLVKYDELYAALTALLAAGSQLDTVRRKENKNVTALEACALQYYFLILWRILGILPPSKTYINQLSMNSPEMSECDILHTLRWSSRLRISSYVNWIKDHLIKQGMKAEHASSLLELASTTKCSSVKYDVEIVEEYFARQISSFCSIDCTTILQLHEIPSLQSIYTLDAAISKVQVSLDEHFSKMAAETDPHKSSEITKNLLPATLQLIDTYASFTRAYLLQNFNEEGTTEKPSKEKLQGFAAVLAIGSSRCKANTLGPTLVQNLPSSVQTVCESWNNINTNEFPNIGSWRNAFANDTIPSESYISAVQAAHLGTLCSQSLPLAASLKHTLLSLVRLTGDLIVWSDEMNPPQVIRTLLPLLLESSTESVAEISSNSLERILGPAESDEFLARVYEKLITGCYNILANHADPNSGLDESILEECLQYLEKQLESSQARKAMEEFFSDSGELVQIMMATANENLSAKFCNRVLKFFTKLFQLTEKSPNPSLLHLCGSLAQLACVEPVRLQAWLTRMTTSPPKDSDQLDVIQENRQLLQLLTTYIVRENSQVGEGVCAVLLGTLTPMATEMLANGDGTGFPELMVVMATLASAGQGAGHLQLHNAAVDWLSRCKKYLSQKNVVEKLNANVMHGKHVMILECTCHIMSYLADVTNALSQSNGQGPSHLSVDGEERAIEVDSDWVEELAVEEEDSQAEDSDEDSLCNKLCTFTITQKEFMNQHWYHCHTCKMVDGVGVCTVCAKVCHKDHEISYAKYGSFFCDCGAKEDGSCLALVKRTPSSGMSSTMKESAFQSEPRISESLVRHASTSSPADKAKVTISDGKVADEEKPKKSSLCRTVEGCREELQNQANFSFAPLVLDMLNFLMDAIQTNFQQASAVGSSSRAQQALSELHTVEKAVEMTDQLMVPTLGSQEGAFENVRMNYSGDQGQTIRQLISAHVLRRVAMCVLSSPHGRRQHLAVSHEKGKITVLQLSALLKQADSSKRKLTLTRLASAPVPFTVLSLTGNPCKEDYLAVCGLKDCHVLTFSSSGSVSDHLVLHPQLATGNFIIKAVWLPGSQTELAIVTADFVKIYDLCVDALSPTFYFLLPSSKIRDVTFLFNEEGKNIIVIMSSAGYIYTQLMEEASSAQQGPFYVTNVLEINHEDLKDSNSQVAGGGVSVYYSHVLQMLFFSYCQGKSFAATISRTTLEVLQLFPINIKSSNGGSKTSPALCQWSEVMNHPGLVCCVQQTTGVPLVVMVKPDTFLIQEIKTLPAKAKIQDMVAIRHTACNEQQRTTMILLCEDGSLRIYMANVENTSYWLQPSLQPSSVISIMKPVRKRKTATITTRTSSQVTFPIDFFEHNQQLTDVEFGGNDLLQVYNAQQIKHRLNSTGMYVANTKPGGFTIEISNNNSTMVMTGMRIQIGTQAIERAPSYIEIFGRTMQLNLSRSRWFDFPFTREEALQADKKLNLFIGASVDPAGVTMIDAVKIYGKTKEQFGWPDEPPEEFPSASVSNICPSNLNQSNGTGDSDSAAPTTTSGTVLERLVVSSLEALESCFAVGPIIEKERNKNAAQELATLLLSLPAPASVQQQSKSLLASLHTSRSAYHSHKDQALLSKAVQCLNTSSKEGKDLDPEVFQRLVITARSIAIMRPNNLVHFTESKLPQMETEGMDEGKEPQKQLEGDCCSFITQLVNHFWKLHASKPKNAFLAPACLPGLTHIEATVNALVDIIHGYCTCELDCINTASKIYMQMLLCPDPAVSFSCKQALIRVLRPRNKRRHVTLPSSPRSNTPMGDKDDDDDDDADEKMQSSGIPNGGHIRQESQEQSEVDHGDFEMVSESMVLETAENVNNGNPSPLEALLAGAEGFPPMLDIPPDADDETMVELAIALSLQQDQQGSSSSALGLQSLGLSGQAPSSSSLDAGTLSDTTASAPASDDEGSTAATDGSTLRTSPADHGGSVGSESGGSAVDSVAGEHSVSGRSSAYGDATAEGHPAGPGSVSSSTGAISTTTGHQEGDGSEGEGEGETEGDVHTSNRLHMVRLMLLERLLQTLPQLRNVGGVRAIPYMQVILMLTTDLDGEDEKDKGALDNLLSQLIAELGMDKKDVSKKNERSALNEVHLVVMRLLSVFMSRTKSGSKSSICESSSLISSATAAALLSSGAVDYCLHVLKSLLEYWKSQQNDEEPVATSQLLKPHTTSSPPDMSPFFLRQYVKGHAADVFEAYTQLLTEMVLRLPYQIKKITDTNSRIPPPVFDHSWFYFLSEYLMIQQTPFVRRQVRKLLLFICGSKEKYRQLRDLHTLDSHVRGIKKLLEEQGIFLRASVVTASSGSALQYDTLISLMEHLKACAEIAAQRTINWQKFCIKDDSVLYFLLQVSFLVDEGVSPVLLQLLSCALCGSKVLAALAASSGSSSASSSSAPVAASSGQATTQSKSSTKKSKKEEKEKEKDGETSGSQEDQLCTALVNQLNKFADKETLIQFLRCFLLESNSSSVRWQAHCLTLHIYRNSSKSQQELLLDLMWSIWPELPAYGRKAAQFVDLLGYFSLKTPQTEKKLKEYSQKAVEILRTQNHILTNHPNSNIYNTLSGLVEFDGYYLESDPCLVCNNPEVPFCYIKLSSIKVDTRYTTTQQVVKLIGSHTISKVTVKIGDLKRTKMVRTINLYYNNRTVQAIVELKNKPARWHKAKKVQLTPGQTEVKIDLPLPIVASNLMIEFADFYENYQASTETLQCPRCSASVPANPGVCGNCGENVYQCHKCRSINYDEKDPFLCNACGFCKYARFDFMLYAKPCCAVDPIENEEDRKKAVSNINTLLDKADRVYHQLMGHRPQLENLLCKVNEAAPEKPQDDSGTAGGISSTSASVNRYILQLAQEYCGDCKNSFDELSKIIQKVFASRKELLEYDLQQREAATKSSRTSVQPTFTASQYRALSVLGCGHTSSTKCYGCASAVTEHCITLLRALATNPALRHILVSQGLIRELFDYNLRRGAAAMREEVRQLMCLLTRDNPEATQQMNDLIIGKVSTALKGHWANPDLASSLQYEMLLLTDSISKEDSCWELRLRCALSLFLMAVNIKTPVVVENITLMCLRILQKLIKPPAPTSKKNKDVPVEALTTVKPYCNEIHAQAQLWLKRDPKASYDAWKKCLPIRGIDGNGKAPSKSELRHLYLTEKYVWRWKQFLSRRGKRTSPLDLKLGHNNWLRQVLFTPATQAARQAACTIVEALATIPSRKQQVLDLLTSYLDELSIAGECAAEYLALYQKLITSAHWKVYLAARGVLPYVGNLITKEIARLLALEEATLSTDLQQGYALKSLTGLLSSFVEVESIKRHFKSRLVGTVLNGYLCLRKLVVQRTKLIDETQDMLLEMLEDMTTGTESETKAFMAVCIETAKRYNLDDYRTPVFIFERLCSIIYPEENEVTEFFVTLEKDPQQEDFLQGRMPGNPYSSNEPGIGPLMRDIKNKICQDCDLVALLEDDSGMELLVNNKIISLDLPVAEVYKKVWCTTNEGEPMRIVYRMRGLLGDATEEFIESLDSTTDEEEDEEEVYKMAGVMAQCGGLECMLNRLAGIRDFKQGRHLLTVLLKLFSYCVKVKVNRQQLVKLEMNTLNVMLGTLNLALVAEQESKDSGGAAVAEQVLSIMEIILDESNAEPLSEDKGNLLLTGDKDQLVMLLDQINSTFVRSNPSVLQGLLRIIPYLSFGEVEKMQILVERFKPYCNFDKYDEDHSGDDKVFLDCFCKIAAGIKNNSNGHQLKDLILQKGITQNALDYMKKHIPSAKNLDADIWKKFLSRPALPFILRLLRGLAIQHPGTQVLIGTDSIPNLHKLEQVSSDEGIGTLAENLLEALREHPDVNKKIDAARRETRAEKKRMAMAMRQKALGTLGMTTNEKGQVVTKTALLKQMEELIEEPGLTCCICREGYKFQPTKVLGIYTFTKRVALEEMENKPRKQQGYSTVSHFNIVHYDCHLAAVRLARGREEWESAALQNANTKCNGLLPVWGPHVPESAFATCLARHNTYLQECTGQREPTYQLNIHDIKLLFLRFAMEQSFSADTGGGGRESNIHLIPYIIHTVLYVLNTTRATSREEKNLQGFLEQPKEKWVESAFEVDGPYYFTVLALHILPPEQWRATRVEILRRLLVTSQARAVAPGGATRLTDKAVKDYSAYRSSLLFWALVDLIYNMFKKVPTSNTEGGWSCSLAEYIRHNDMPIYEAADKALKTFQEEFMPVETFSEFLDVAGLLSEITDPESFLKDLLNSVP
Target,log2 fold change [1],log2 fold change [2],log2 fold change [3],log2 fold change [4],log2 fold change [5],log2 fold change [6],log2 fold change [7],log2 fold change [8],log2 fold change [9],log2 fold change [10],log2 fold change [11],log2 fold change [12],log2 fold change [13],log2 fold change [14],log2 fold change [15],log2 fold change [16],log2 fold change [17],log2 fold change [18],log2 fold change [19],log2 fold change [20]
TPM1 (UniProt H7BYY1),0.028,0.042,0.096,0.063,-0.004,-0.118,0.012,-0.025,0.026,-0.158,0.014,-0.111,-0.023,0.028,0.02,0.101,0.059,-0.017,0.013,0.033
TPM4 (UniProt P67936),-0.002,-0.043,0.003,-0.001,-0.021,0.039,-0.098,-0.029,-0.055,-0.018,0.028,-0.068,0.058,-0.028,-0.01,0,-0.004,-0.054,0.007,-0.029
TTC12 isoform 2 (UniProt Q9H892),-0.053,-0.153,-0.068,-0.416,0.143,0.031,0.092,0.022,-0.14,0.445 (active),-0.128,-0.073,-0.143,0.018,0.004,0.033,0.075,0.007,-0.041,-0.073
TRA2A (UniProt Q13595),-0.012,0.032,-0.184,-0.048,-0.048,-0.011,0.015,0.086,0.042,0.053,0.098,-0.041,-0.08,-0.124,0.077,-0.213,-0.114,-0.206,0,-0.062
TPX2 (UniProt Q9ULW0),0.008,0.032,0.023,0.01,0.002,0.04,-0.003,0.049,-0.023,-0.011,-0.001,0.007,-0.002,0.002,0,-0.04,-0.007,-0.021,-0.02,-0.004
TUT4 (UniProt Q5TAX3),-0.003,-0.041,0,-0.064,0.006,-0.001,0.047,-0.023,-0.039,0.15,-0.06,0.02,-0.097,0.001,-0.001,-0.054,-0.045,0.055,0.048,-0.002
TBC1D8B (UniProt Q0IIM8),0,-0.072,0.013,-0.229,0.007,0.176,-0.011,0.014,0.03,0.097,0.021,-0.035,0.01,0.015,-0.042,-0.061,0.036,0.034,-0.042,-0.034
TRADD (UniProt Q15628),-0.015,-0.011,-0.003,-0.022,-0.081,-0.03,-0.011,-0.022,-0.034,0.035,0.009,-0.02,0.065,-0.013,-0.002,-0.018,0.053,0.044,0.01,0.041
TMEM164 (UniProt Q5U3C3),-0.166,0.186,-0.03,-0.789 (active),0.131,0.27,-0.091,-0.173,-0.05,0.512,0.06,-0.009,-0.087,0.162,-0.041,-0.404,-0.055,0.1,0.083,-0.036
TPST2 (UniProt O60704),0.028,0.621,-0.046,-0.671 (active),-0.029,0.109,-0.043,0.057,0.022,0.126,-0.02,-0.03,-0.007,0.016,0.008,-0.076,-0.058,0.064,-0.064,-0.087
TCF12 isoform 3 (UniProt Q99081),-0.047,0.055,0.034,-0.038,0.025,0.056,0.023,-0.011,-0.11,-0.001,-0.031,0.016,0,0.052,-0.022,0.02,-0.022,-0.011,-0.032,-0.043
UBR4 (UniProt Q5T4S7),-0.023,-0.015,-0.038,-0.017,-0.001,-0.08,0,0.01,-0.038,0.037,0.007,0.002,-0.027,0.001,0.018,-0.014,-0.001,0.023,-0.005,-0.001
TTC27 (UniProt Q6P3X3),-0.01,0.005,-0.041,-0.033,0.04,-0.129,0.004,0.048,-0.066,0.04,-0.018,0.027,-0.009,-0.031,0.01,-0.047,-0.03,0.057,-0.028,-0.023
TRIM65 (UniProt Q6PJ69),0.028,-0.035,-0.046,-0.06,0.072,-0.102,0.042,-0.02,0.034,0.088,-0.025,-0.008,-0.059,-0.021,0.005,-0.016,-0.004,0,0.08,-0.017
UBA1 (UniProt P22314),-0.005,-0.003,-0.037,-0.012,0.011,-0.017,-0.005,0.009,-0.017,0.023,-0.004,0.014,-0.026,0.002,0.028,-0.019,-0.01,0.019,0.008,-0.011
TRIM25 (UniProt Q14258),0.009,-0.031,0.1,0.031,-0.021,0,0.03,-0.036,-0.012,-0.038,0.014,0.027,-0.003,-0.001,-0.002,0.002,-0.001,-0.001,-0.019,0.023
